Source: PubChem BioAssay (EPA / NIEHS)
Results filed as inconclusive are left out. Calls of active or inactive are those of the source. Rule for the calls, unless noted: active = hit-call score of the fitted dose curve at least 0.9, where 1 is the maximum; inconclusive = response in the unintended direction; inactive = score below 0.9.

Experiments:
[1] = target: Estrogen receptor (Homo sapiens) (UniProt P03372); experiment: OT_ER_ERaERa_1440: Odyssey Thera (OT) 24-hour HEK293T Protein-Complementation Assay for Estrogen Receptor-alpha/-alpha Homodimer (AID 2283349);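 note: hits raise fluorescence above DMSO for agonists and antagonists alike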
Chain of Estrogen receptor (Homo sapiens) (P03372 whole entry, looked up, the tested form may be a part): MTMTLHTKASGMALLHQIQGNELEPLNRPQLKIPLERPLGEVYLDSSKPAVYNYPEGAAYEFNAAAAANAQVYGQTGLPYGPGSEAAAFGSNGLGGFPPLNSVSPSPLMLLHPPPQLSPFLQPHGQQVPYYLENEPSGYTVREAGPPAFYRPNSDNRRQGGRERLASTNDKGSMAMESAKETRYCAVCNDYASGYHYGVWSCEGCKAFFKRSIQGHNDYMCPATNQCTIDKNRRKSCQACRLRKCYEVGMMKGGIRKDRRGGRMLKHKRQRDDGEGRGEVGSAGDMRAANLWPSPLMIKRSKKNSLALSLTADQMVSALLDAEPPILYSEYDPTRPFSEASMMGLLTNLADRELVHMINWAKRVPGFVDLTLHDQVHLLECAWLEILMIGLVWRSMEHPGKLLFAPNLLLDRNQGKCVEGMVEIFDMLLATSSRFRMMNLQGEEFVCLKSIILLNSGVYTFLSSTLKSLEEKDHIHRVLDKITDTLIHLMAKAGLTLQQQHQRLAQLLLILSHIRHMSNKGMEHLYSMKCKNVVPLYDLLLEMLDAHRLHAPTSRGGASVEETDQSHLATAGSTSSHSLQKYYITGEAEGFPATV
Summary of the method: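 HEK293T, stable ERα LBD (aa 310-547) homodimer PCA; 24 h compound exposure; mean fluorescence intensity (nuclear for agonists, nuclear plus cytoplasmic for antagonists) vs vehicle; positive fitting direction, DMSO baseline.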

[2] = target: Estrogen receptor (Homo sapiens) (UniProt P03372); experiment: OT_ER_ERaERa_0480: Odyssey Thera (OT) 8-hour HEK293T Protein-Complementation Assay for Estrogen Receptor-alpha/-alpha Homodimer (AID 2283351);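 note: rise in fluorescence from reassembled reporter fragments on ERα LBD homodimer in nucleus or whole cell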
Summary of the method: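 Read-out: fluorescence intensity rise relative to DMSO, nuclear for agonists, nuclear plus cytoplasmic for antagonists. Construct is the ERα LBD (aa 310-547) homodimer fragment-complementation pair, stably expressed in HEK293T; exposure 8 h.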

[3] = target: T1, Estrogen receptor (Homo sapiens) + Estrogen receptor beta (Homo sapiens) (UniProt P03372+Q92731); experiment: OT_ER_ERaERb_0480: Odyssey Thera (OT) 8-hour HEK293T Protein-Complementation Assay for Estrogen Receptor-alpha/-beta Heterodimer (AID 2283352)
T1 sequence (P03372 whole entry, looked up, the tested form may be a part): as above
T1 sequence (Q92731 whole entry, looked up, the tested form may be a part): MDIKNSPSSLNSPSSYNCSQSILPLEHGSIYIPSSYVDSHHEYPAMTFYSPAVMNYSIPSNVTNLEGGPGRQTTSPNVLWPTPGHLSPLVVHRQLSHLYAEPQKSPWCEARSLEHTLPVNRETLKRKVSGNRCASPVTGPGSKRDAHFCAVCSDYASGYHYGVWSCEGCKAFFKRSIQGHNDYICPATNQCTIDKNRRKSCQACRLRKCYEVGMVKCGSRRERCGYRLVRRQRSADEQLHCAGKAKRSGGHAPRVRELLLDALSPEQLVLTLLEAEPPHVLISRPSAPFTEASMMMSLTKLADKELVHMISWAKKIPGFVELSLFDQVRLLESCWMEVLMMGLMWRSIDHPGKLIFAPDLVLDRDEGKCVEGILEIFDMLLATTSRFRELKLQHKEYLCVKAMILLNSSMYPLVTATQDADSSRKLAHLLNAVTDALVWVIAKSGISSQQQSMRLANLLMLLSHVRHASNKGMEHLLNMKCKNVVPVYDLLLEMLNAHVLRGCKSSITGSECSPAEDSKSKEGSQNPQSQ
Summary of the method: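 HEK293T protein-fragment complementation assay of ER-alpha/ER-beta LBD heterodimerisation, read 8 h after dosing. Mean nuclear/cytoplasmic fluorescence intensity measured by laser scanning cytometry; gain of signal fitted relative to DMSO.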

[4] = target: T1, Estrogen receptor (Homo sapiens) + Estrogen receptor beta (Homo sapiens); experiment: OT_ER_ERaERb_1440: Odyssey Thera (OT) 24-hour HEK293T Protein-Complementation Assay for Estrogen Receptor-alpha/-beta Homodimer (AID 2283356);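 note: heteromer of ER alpha and ER beta binding domains; hits raise reporter fluorescence and both agonists and antagonists give an increase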
Summary of the method: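 HEK293T stably expressing a PCA of ER alpha LBD (aa 310-547) and ER beta LBD (aa 263-489). After 24 h compound exposure, mean fluorescence intensity in nucleus (agonists) or nucleus and cytoplasm (antagonists) measured by laser scanning cytometry versus vehicle.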

[5] = target: Estrogen receptor beta (Homo sapiens) (UniProt Q92731); experiment: OT_ER_ERbERb_0480: Odyssey Thera (OT) 8-hour HEK293T Protein-Complementation Assay for Estrogen Receptor-beta/-beta Homodimer (AID 2283357);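 note: active means signal gain over DMSO baseline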
Chain of Estrogen receptor beta (Homo sapiens) (Q92731 whole entry, looked up, the tested form may be a part): as above
Summary of the method: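 ER-beta LBD homodimer PCA stably expressed in HEK293T; 8 h compound exposure, then formaldehyde fixation and Draq5 staining. Gain in nuclear/cytoplasmic fluorescence intensity versus DMSO vehicle, read on laser scanning cytometer.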

[6] = target: Estrogen receptor beta (Homo sapiens) (UniProt Q92731); experiment: OT_ER_ERbERb_1440: Odyssey Thera (OT) 24-hour HEK293T Protein-Complementation Assay for Estrogen Receptor-beta/-beta Homodimer (AID 2283380);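 note: scored as signal increase over DMSO baseline for both agonists and antagonists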
Summary of the method: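 Fluorescence increase, nuclear for agonists or whole-cell for antagonists, relative to DMSO vehicle, quantified by laser scanning cytometer after fixation and Draq5 staining. Readout from 24 h treatment of HEK293T cells carrying complementation-paired ER beta LBD (aa 310-547).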

[7] = target: Estrogen receptor (Homo sapiens) (UniProt P03372); experiment: OT_ERa_GFPERaERE_0480: Odyssey Thera (OT) 8-hour HeLa Transcription Induction Assay for Estrogen Receptor (AID 2283381; active = hit-call score of the fitted dose curve at least 0.9, where 1 is the maximum; inactive = score below 0.9)
Summary of the method: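 GFP-ERE reporter, HeLa, 8 h exposure. Readout: fluorescence microscopy, high-content image analysis. Fit direction positive vs DMSO negative control.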

[8] = target: Estrogen receptor (Homo sapiens) (UniProt P03372); experiment: OT_ERa_GFPERaERE_0120: Odyssey Thera (OT) 2-hour HeLa Transcription Induction Assay for Estrogen Receptor (AID 2283382)
Summary of the method: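 Fluorescence microscopy read-out: inducible fluorescent protein reporter in HeLa cells, imaged 2 h post-dose. Signal increase over DMSO negative control fitted as single primary endpoint via high content image analysis.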

[9] = target: Retinoic acid receptor RXR-alpha (Homo sapiens) (UniProt P19793); experiment: OT_NURR1_NURR1RXRa_0480: Odyssey Thera (OT) 8-hour HEK293T Protein Complementation Assay for Nurr1/retinoid X receptor (RXR) (AID 2283385)
Chain of Retinoic acid receptor RXR-alpha (Homo sapiens) (P19793 whole entry, looked up, the tested form may be a part): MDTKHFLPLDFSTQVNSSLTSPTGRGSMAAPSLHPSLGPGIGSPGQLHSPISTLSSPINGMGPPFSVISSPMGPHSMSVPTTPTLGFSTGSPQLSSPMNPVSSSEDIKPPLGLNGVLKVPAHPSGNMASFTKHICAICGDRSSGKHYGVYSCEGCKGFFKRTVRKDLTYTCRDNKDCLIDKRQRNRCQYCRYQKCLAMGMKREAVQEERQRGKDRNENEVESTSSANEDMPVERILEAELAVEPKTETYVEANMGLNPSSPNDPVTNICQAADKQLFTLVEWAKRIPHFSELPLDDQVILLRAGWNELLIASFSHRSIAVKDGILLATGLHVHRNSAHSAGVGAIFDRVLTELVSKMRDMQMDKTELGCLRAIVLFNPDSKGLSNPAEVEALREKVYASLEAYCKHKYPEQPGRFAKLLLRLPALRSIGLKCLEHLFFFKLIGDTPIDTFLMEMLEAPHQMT
Summary of the method: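 Read-out: fluorescence from protein-fragment complementation between Nurr1 and RXRα in human HEK293T cells, 8 h after dosing. DMSO served as negative control; increased signal counted as activity.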

[10] = target: Retinoic acid receptor RXR-alpha (Homo sapiens) (UniProt P19793); experiment: OT_NURR1_NURR1RXRa_1440: Odyssey Thera (OT) 24-hour HEK293T Protein Complementation Assay for Nurr1/retinoid X receptor (RXR) (AID 2283386)
Summary of the method: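 Fluorescence PCA read-out; HEK293T; 24 h post-dose; bait/prey fused to reporter fragments; gain-of-signal fit vs DMSO negative control.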

[11] = target: Peroxisome proliferator-activated receptor gamma (Homo sapiens) (UniProt P37231); experiment: OT_PPARg_PPARgSRC1_0480: Odyssey Thera (OT) 8-hour Protein-Complementation Assay for Peroxisome Proliferator-activated Receptor Gamma / SRC-1 Co-activator (AID 2283387)
Chain of Peroxisome proliferator-activated receptor gamma (Homo sapiens) (P37231 whole entry, looked up, the tested form may be a part): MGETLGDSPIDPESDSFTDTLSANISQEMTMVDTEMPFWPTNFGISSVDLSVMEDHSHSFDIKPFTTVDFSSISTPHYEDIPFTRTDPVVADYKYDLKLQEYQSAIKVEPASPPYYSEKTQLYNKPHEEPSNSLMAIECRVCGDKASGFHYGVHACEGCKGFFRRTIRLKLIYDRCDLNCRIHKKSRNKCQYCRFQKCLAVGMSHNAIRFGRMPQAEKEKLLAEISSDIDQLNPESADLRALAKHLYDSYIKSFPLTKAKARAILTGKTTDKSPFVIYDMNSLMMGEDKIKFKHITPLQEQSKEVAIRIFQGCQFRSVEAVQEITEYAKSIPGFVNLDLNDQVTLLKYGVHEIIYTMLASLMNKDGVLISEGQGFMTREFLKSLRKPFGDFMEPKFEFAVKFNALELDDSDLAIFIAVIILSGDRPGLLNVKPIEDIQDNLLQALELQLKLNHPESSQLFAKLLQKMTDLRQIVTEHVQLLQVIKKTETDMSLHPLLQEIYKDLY
Summary of the method: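 Read-out: 488 nm N/C fluorescence ratio from complemented Venus YFP fragments, ≥350 cells per image, gain-of-signal fitted against DMSO baseline. Fusions of PPARg/SRC-1 with IFP1/IFP2 expressed transiently in HEK293T; compounds applied 8 h.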

[12] = target: Peroxisome proliferator-activated receptor gamma (Homo sapiens) (UniProt P37231); experiment: OT_PPARg_PPARgSRC1_1440: Odyssey Thera (OT) 24-hour Protein-Complementation Assay for Peroxisome Proliferator-activated Receptor Gamma/ SRC-1 Co-activator (AID 2283388)
Summary of the method: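 HEK293T transiently transfected with PPARg/SRC-1 split-Venus YFP fusions 48 h before dosing, then treated 24 h at 37C. Fixed cells imaged; nuclear/cytoplasmic 488 nm fluorescence ratio, gain of signal versus DMSO.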

[13] = read-out: Fatty acid synthase (Homo sapiens) (UniProt P49327); experiment: LTEA_HepaRG_FASN: Life Technologies and Expression Analysis (LTEA) Assay for Fatty Acid Synthase (FASN) using HepaRG (AID 2283448; active = hit-call score of the fitted dose curve at least 0.9, where 1 is the maximum; inactive = score below 0.9); conditions: mRNA level, 48 h; actives raise or lower the signal
Summary of the method: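 HepaRG, 48 h exposure, 8-pt half-log series top 100 uM, 0.5% DMSO vehicle, duplicates. Readout: FASN transcript by Fluidigm qRT-PCR; housekeeping-normalized; bidirectional curve fit vs DMSO baseline.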

[14] = read-out: Cyclin D2 (CCND2), CCND2 (gene 894); experiment: LTEA_HepaRG_CCND2: Life Technologies and Expression Analysis (LTEA) Assay for Cyclin D2 (CCND2) using HepaRG (AID 2283449; active = hit-call score of the fitted dose curve at least 0.9, where 1 is the maximum; inactive = score below 0.9); conditions: mRNA level, 48 h; actives raise or lower the signal
Summary of the method: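 CCND2 transcript levels, quantified by qRT-PCR and normalised to three housekeeping genes, were fitted bidirectionally against 0.5% DMSO. HepaRG cultures were dosed 48 h in duplicate with an 8-point half-log series up to 100 uM.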

[15] = read-out: Cyclin Dependent Kinase Inhibitor 1A (CDKN1A), CDKN1A (gene 1026); experiment: LTEA_HepaRG_CDKN1A: Life Technologies and Expression Analysis (LTEA) Assay for Cyclin Dependent Kinase Inhibitor 1A (CDKN1A) using HepaRG (AID 2283450; active = hit-call score of the fitted dose curve at least 0.9, where 1 is the maximum; inactive = score below 0.9); conditions: mRNA level, 48 h; actives raise or lower the signal
Summary of the method: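 Differentiated HepaRG cells in serum-free induction medium, exposed 48 h in duplicate to eight half-log concentrations up to 100 uM in 0.5% DMSO. mRNA measured by TaqMan qRT-PCR, normalized to ACTB, GAPDH, POLR2A; bidirectional fit versus DMSO.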

[16] = read-out: Cyclin D1 (CCND1), CCND1 (gene 595); experiment: LTEA_HepaRG_CCND1: Life Technologies and Expression Analysis (LTEA) Assay for Cyclin D1 (CCND1) using HepaRG (AID 2283451; active = hit-call score of the fitted dose curve at least 0.9, where 1 is the maximum; inactive = score below 0.9); conditions: mRNA level, 48 h; actives raise or lower the signal
Summary of the method: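 Differentiated HepaRG cells exposed 48 h in serum-free induction medium to eight half-log concentrations from 100 uM top, 0.5% DMSO, duplicates. CCND1 mRNA measured by Fluidigm TaqMan qRT-PCR, normalised to ACTB, GAPDH, POLR2A; bidirectional fit.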

[17] = read-out: catalase (CAT), CAT (gene 847); experiment: LTEA_HepaRG_CAT: Life Technologies and Expression Analysis (LTEA) Assay for catalase (CAT) using HepaRG (AID 2283452; active = hit-call score of the fitted dose curve at least 0.9, where 1 is the maximum; inactive = score below 0.9); conditions: mRNA level, 48 h; actives raise or lower the signal
Summary of the method: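 Expression of CAT was quantified by TaqMan qRT-PCR with ACTB/GAPDH/POLR2A normalization after 48 h chemical exposure of HepaRG. Eight-point half-log series, top 100 uM, in 0.5% DMSO; gain or loss fitted against vehicle.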

[18] = read-out: flavin-containing dimethylaniline monooxygenases 3 (FMO3), FMO3 (gene 2328); experiment: LTEA_HepaRG_FMO3: Life Technologies and Expression Analysis (LTEA) Assay for flavin-containing dimethylaniline monooxygenases 3 (FMO3) using HepaRG (AID 2283453; active = hit-call score of the fitted dose curve at least 0.9, where 1 is the maximum; inactive = score below 0.9); conditions: mRNA level, 48 h; actives raise or lower the signal
Summary of the method: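 Eight-point concentration-response in serum-free HepaRG cultures (top 100 uM, 0.5% DMSO, 48 h). Read-out: FMO3 mRNA level normalized to three endogenous control genes, fitted bidirectionally versus vehicle.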

Measured: outcome

Chain of Fatty acid synthase (Homo sapiens) (P49327 whole entry, looked up): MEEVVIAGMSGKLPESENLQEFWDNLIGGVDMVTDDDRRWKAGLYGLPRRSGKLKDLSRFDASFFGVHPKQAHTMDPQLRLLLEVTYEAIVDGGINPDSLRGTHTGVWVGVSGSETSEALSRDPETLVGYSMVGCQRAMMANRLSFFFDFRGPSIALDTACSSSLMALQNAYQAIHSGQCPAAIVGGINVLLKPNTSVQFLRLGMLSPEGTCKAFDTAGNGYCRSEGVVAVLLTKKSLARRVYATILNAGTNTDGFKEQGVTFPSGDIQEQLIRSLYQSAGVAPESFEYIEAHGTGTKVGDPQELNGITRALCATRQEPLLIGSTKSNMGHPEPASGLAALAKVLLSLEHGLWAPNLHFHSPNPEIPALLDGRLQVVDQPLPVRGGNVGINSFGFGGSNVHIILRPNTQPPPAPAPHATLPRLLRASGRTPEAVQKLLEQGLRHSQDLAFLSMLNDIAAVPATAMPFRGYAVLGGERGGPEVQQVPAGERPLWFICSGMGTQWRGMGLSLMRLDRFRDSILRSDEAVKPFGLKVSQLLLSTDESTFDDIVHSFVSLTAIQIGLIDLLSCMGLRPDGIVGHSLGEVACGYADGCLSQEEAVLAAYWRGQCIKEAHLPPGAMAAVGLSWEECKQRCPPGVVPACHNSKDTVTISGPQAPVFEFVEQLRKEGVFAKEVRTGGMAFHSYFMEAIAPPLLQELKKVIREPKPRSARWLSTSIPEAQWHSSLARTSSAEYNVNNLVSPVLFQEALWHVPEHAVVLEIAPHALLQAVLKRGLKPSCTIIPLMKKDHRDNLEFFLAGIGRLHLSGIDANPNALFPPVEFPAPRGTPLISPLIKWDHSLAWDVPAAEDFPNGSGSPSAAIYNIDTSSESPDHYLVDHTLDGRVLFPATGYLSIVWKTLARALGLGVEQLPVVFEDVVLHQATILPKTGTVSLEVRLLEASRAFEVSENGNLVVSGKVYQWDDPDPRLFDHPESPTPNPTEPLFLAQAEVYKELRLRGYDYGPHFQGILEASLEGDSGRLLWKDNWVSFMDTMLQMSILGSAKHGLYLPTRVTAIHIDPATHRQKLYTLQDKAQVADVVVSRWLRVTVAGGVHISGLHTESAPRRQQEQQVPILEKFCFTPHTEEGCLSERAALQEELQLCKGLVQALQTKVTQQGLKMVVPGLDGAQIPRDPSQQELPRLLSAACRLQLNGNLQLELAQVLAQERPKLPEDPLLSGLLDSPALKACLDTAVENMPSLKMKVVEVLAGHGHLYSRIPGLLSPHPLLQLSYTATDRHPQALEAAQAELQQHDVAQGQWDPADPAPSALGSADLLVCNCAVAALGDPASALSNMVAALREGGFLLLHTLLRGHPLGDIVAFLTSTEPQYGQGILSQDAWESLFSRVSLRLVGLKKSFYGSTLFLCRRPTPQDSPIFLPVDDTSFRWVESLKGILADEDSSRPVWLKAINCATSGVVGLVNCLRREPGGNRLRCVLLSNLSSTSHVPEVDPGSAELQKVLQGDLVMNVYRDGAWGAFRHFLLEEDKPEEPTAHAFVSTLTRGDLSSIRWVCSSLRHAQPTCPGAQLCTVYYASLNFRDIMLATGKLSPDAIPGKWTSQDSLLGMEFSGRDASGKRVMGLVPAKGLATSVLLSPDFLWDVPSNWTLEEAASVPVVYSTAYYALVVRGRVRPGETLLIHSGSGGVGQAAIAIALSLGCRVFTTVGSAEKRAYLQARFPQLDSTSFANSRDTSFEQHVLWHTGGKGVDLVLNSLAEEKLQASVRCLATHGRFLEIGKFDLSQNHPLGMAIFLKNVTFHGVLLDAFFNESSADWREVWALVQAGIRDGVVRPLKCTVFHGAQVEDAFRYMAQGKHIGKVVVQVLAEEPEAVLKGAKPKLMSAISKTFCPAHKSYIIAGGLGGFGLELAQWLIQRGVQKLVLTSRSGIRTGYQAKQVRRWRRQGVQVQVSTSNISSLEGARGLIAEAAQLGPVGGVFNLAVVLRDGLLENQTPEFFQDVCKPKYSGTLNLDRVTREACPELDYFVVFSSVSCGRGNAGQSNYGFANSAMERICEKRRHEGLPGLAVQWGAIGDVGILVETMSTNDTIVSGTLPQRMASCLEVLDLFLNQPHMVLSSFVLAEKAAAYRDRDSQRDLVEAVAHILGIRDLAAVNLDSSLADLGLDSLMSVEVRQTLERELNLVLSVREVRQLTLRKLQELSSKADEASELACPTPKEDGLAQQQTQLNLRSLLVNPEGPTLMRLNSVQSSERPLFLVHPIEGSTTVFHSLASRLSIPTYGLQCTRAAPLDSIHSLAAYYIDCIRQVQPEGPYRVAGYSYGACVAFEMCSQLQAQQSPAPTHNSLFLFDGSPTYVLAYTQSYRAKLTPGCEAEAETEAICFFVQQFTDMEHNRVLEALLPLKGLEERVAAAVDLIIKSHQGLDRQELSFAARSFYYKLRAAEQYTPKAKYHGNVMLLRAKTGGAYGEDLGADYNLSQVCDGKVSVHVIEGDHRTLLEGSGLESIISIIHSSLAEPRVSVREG

c1cc[n+]2c(c1)-c1cccc[n+]1CC2
inactive: [1] | [2] | [3] | [4] | [5] | [6] | [7] | [8] | [9] | [10] | [11] | [12] | [13] | [14] | [15] | [16] | [17] | [18]
